The record followed here is PubChem BioAssay.

Assay [1] in a line: reducers of endogenous Her2 protein level, primary screen, SKBR3 breast tumor cells, AlphaScreen, ATP viability (AID 461;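 active = Her2 level under about 52% in both replicate screens, with viability over 70% of control, limit read from the data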;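 for Her2 level: lower value means less Her2 protein in the cells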;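 for viability: percent of carrier control wells set as 100% viability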). Conditions: 18-24 h, measured here: SKBR3 viability, ATP luminescence, at 10 µM. A general note: In Alpha technology, singlet oxygen from a donor bead excites a nearby acceptor bead.
Assay [2] has as its target Receptor tyrosine-protein kinase erbB-2 (Homo sapiens) (UniProt P04626). Described as above. Conditions: 18-24 h, at 10 µM, stronger effect = lower value.
Assay [3] in a line: SK-BR-3 cell growth inhibitors, pilot screen, 24 h, human (AID 572;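 active = viability at or below 10% of carrier control in both of two separate runs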;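 note: compound exposure lasted between 18 and 24 h rather than exactly 24 h; 100% = carrier-treated control wells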). Conditions: SK-BR-3 viability, CellTiter-Glo luminescence, at 10 µM, stronger effect = lower value. A general note: In ATP-based viability assays light output follows the ATP content of the culture.
Assay [4] is described as follows: HUVEC growth inhibition – cell-based, human, primary screen (AID 575;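 active = viability at or below 30% in both replicate assays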;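 note: 100% = median of untreated cell wells with 0.1% DMSO on each plate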). Conditions: HUVEC proliferation, CellTiter-Glo luminescence, 72 h; at 10 µM; stronger effect = lower value.
The nature of assay [5]: growth inhibitors of H69AR lung tumor, primary screen, human, duplicate replicates (AID 580;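 active = viability at or under a set limit in both replicates, limit being median viability minus 3 SD, cut at about 48% in these data, passing the limit was not always enough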;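 note: 100% = mean luminescence of untreated wells and 0% = no signal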). Conditions: H69AR lung tumor cells viability, ATP luminescence, 72 h; at 10 µM; stronger effect = lower value.
Assay [6] in a line: reversal of MRP1-mediated doxorubicin resistance, pilot screen, H69AR cells, doxorubicin co-treatment (AID 601;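 active = viability loss from added drug above about 55%, and viability with drug at most 40%, in both replicates, limit read from the data, passing the limit was not always enough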). Conditions: CellTiter-Glo, 72 h, at 10 µM; for differential viability (reversal): stronger effect = higher value.
Assay [7] in a line: 384-well plate pilot, post-Golgi transport modulator project, inhibition of yeast transport mutant growth (AID 636; in the data active = inhibition above about 31%). Conditions: absorbance 615 nm, about 18 h, stronger effect = higher value.
Assay [8] is described as follows: growth suppression of yeast trafficking mutant, preliminary HTS, modulators of trafficking downstream of Golgi apparatus project, 1536-format plate, OD 615 nm (AID 637; in the data active = inhibition above about 30%). Conditions: yeast transport mutant growth, absorbance 615 nm, 18 h; stronger effect = higher value.
Assay [9] can be described thus: OD615 S. cerevisiae growth inhibition, permissive medium, pilot counter-assay, permissive growth control for S. cerevisiae lifespan shortening project (AID 705;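 active = growth inhibition above 25% in both replicates, a cutoff set 3 SD above the mean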). Conditions: OD615, 24 h, at 10 µM, stronger effect = higher value.
The nature of assay [10]: Restrictive medium S. cerevisiae growth inhibition, OD615, pilot screen of yeast lifespan reduction project, restrictive growth control (AID 706;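 active = growth inhibition above a set limit, 3 SD over mean compound inhibition, in both replicates, cut at about 43% in these data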;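 note: modified DeaD lifespan yeast strain shifted to restrictive glucose medium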). Conditions: OD615, 48 h, at 10 µM, stronger effect = higher value.
Assay [11] in a line: viability gain of MRP-1-high H69AR cells under doxorubicin, pilot screen, MRP-1 activator project, CellTiter-Glo, duplicate (AID 807).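 Note: compound pretreatment 18-22 h then 72 h combined with doxorubicin; 0% = doxorubicin alone and 100% = vehicle without doxorubicin.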 Conditions: H69AR viability with doxorubicin, CellTiter-Glo luminescence; at 10 µM; stronger effect = higher value.
A short description of assay [12]: growth suppression of beta-catenin knockout HCT116, pilot screen, human colon tumor cells (AID 823;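 active = cell viability at or below a set limit in both duplicate runs, the limit being the all-compound median minus 4 SD, cut at about 23% in these data, passing the limit was not always enough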;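 note: 0% = wells killed by 20 µM Hyamine and 100% = untreated DMSO cell wells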). Conditions: CellTiter-Glo, 60 h, at 10 µM, stronger effect = lower value.
Assay [13] is described as follows: growth suppression of PTEN-deleted HCT116, pilot screen, cell-based, HCT116 clonal line, CellTiter-Glo (AID 824;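 active = viability at or below 27.92% in each of two runs, the all-compound median minus 4 SD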;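 note: 0% = 20 µM Hyamine control and 100% = vehicle cell control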). Conditions: 60 h, at 10 µM, stronger effect = lower value.
Assay [14] is described as follows: inhibitors of the yeast RAM network, pilot screen, dse1pr::URA3 reporter, 5-FOA selection (AID 869;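 active = inhibition over a set limit, the all-compound mean plus 3 SD, in both replicate runs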;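 note: 0% = DMSO wells with no growth and 100% = 10 µM 1-NA-PP1 with full growth; RAM network block rescues cells from 5-FOA so hits raise OD615 growth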). Conditions: S. cerevisiae dse1pr::URA3 5-FOA growth, OD615, 2 d; at 10 µM; stronger effect = higher value; strain carries analog-sensitive mutant Cbk1 kinase.
Assay [15] can be described thus: RAM signaling pathway blockade in yeast – S. cerevisiae, Pdr1DBD-CYC8 efflux-inhibited sensitized strain, primary screen (AID 1298;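 active = RAM network inhibition above 8.4% in each of two replicates, 3 SD over the compound average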;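 note: 0% = DMSO untreated cells without growth and 100% = 10 µM 1-NA-PP1 full growth; higher means more yeast growth rescued from 5-FOA killing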). Conditions: S. cerevisiae cbk1-as DSE1-URA3 strain, 5-FOA growth OD615, 2 d; at 50 µM; stronger effect = higher value.
The mark [16] stands for this setting: H69AR cells + 2 uM doxorubicin, measured here: viability with 2 uM doxorubicin, stronger effect = lower value.
Setting [17] is: H69AR cells, compound alone cytotoxicity.

Results filed as inconclusive are left out. Activity calls are given as the source filed them.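 Rule for the calls, unless noted: active = viability increase at or above a cutoff of the median across tested compounds plus 3 SD (cut at about 8.5% in these data, passing the limit was not always enough); inconclusive = some gains above the cutoff, reason not given; inactive = the rest.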

Receptor tyrosine-protein kinase erbB-2 (Homo sapiens), sequence (P04626 whole entry, looked up): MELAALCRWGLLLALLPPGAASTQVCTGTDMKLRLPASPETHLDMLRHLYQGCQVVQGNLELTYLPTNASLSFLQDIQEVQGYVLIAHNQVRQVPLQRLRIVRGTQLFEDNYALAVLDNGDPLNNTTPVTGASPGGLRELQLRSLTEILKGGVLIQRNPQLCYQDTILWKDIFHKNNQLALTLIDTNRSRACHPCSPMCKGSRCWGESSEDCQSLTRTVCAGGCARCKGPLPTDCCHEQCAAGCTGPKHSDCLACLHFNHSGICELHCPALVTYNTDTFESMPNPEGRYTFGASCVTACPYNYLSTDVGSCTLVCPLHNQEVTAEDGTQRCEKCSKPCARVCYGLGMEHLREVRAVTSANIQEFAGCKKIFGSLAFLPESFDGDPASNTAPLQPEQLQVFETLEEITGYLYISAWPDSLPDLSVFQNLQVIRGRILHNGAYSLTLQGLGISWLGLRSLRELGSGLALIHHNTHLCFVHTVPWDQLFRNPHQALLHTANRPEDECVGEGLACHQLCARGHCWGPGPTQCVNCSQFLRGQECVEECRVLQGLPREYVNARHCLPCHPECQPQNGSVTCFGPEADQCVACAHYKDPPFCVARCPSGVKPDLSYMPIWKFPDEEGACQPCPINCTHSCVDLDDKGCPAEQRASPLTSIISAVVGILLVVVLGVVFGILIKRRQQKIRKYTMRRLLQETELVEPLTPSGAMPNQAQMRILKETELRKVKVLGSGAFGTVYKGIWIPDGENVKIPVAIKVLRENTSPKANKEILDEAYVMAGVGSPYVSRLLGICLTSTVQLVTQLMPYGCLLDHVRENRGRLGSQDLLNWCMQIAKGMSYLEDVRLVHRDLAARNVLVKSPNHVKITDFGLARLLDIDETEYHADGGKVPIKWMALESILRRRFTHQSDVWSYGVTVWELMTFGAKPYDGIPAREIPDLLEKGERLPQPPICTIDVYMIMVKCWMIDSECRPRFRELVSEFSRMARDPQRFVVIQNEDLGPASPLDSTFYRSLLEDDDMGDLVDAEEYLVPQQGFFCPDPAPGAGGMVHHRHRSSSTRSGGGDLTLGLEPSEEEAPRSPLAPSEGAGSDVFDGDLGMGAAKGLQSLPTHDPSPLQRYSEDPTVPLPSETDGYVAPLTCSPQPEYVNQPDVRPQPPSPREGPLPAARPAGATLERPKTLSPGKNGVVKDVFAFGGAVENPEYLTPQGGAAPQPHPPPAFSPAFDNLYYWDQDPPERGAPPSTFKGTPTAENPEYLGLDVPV

Turning to `COC(=O)CN(c1ccc(OC)cc1)S(=O)(=O)c1ccc(OC)c(OC)c1`, the viability was 89.5% in [1]; 89.5% (inactive) in assay [3]; 96.5% (inactive) in assay [4]; 88.1% (inactive) in assay [5]; 85.3% in assay [6] (setting [16]); 88.1% in [6] (setting [17]). Moreover, the viability in assay [12] was 98.5% (inactive); in assay [13] it was 99.5% (inactive). Further, in assay [2], the Her2 level was 91% (inactive). In assay [6] (H69AR cells + 2 uM doxorubicin), the differential viability (reversal) is 2.77% (inactive). Besides, the values for the inhibition in assay [7], in assay [8] and in assay [14] were -0.78% (inactive), -2.3% (inactive) and 1.75% (inactive), respectively. In addition, the growth inhibition is -13.7% (inactive) in assay [9] and -17% (inactive) in [10]. In addition, the viability increase in [11] was -1.06% (inactive). In [15], the RAM network inhibition was 4.96% (inactive).

As for `O=C(CSc1ncnc2nc[nH]c12)c1ccc(Cl)cc1`, the viability in [1] was 76%; in [3] it was 76% (inactive); in [4], 63% (inactive); in assay [5], 91.1% (inactive); in assay [6] (setting [16]) it was 99.7%; in assay [6] (setting [17]) it was 91.1%. Also, the viability in assay [12] was 39.8% (inactive); in assay [13] it was 37.7% (inactive). In addition, the Her2 level in assay [2] is 98% (inactive). Moreover, the differential viability (reversal) in assay [6] (H69AR cells + 2 uM doxorubicin) is -8.57% (inactive). Besides, the inhibition in assay [7] was -3.47% (inactive); in assay [8], 2.13% (inactive); in assay [14], 1.29% (inactive). The growth inhibition in [9] is 1.02% (inactive); in assay [10], 11.4% (inactive). In addition, in assay [11], the viability increase was -1.43% (inactive). Moreover, the RAM network inhibition in assay [15] was 5.06% (inactive).

Turning to `COc1ccc(N2CCN(C(=O)c3c(-c4ccccc4)noc3C)CC2)cc1`, the viability in assay [1] is 91.5%; in [3] it was 91.5% (inactive); in assay [4], 94.4% (inactive); in [5], 88.1% (inactive); in assay [6] (setting [16]), 92.8%; in assay [6] (setting [17]), 88.1%. Also, the values for the viability in assay [12] and in assay [13] were 94.4% (inactive) and 90.3% (inactive), respectively. The Her2 level in assay [2] was 108% (inactive). Moreover, the differential viability (reversal) in [6] (H69AR cells + 2 uM doxorubicin) is -4.69% (inactive). For the same compound, the results for the inhibition in [7], in [8] and in assay [14] were 0.51% (inactive), 4% (inactive) and 0.795% (inactive), respectively. Besides, the growth inhibition in assay [9] is -9.57% (inactive); in [10], -10.4% (inactive). Moreover, the viability increase in [11] is -2.79% (inactive). The RAM network inhibition in [15] was 4.5% (inactive).

Consider `CCC(=O)c1cc(F)c(N2CCN(C(=O)c3ccco3)CC2)cc1C`, for which the viability in assay [1] was 82%; in assay [3] it was 82% (inactive); in assay [4] it was 91.2% (inactive); in [5], 87.9% (inactive); in [6] (setting [16]) it was 96.3%; in assay [6] (setting [17]) it was 87.9%. In addition, the viability in assay [12] was 97.9% (inactive); in [13], 88.3% (inactive). The Her2 level in [2] was 90.5% (inactive). The differential viability (reversal) in [6] (H69AR cells + 2 uM doxorubicin) is -8.33% (inactive). Moreover, the inhibition was -0.8% (inactive) in [7], 2.13% (inactive) in [8] and 1.4% (inactive) in assay [14]. For the same compound, the figures for the growth inhibition in [9] and in assay [10] were -10.3% (inactive) and -0.62% (inactive), respectively. For the same compound, the viability increase in assay [11] was -0.95% (inactive). In [15], the RAM network inhibition was 0.21% (inactive).

For `Cc1cc2nc(-c3ccco3)cc(C(F)(F)F)n2n1`, the viability in [1] is 93.5%; in assay [3], 93.5% (inactive); in assay [4] it was 102% (inactive); in [5], 93.3% (inactive); in assay [6] (setting [16]), 86.6%; in assay [6] (setting [17]) it was 93.3%. Further, the viability in [12] and in assay [13] was 105% (inactive) each time. Moreover, the Her2 level in [2] was 90% (inactive). Besides, the differential viability (reversal) in assay [6] (H69AR cells + 2 uM doxorubicin) was 6.71% (inactive). The inhibition is 1.28% (inactive) in assay [7], 8.17% (inactive) in [8] and 1.89% (inactive) in assay [14]. Moreover, the growth inhibition is -17.4% (inactive) in assay [9] and -8.99% (inactive) in assay [10]. For the same compound, the viability increase in assay [11] is 1.14% (inactive). In assay [15], the RAM network inhibition was 2.83% (inactive).

Take `O=C(c1ccco1)N1CCN(C2=NS(=O)(=O)c3ccccc32)CC1`: the viability in assay [1] is 104%; in assay [3] it was 104% (inactive); in assay [4], 99.1% (inactive); in [5], 94.8% (inactive); in assay [6] (setting [16]) it was 90.8%; in assay [6] (setting [17]), 94.8%. Besides, the viability in assay [12] was 93.1% (inactive); in [13], 96.3% (inactive). Moreover, the Her2 level in assay [2] is 142% (inactive). Also, the differential viability (reversal) in assay [6] (H69AR cells + 2 uM doxorubicin) was 3.94% (inactive). For the same compound, the inhibition in [7] was -1.69% (inactive); in assay [8], -12.7% (inactive); in assay [14] it was 0.41% (inactive). Further, the growth inhibition was -13.5% (inactive) in [9] and -1.96% (inactive) in [10]. The viability increase in assay [11] is -2.12% (inactive). The RAM network inhibition in assay [15] was 6.34% (inactive).

Broadly, the viability is a read-out of living cells in per cent, often relative to untreated cells. As usually defined, the inhibition is the change of the read-out against control, counted positive when it falls.
